# Sm TGR block = inhibitors of Schistosoma mansoni thioredoxin glutathione reductase. Potency, µM (series often up to 114 µM), for inactives: at the top dose activity change, negative = inhibition, hits mostly inhibitors. purified TGR, DTNB reduction, TNB absorbance 405 nm. AID 485364. 3% of 360,000 active; also: nearly all actives have a fitted effect of over 60% in size
#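 TGR 20 nM + NADPH 100 uM (dispensed conc.), cpd preinc 15 min RT; start with NADPH (500 uM addition) then DTNB (15 mM addition). Kinetic TNB absorbance, 405 nm filter. Four-parameter Hill fit across titration.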
# AmpC no deterg = inhibitors of E. coli AmpC beta-lactamase without detergent | P00811 | AmpC nitrocefin hydrolysis, absorbance 480 nm, 0.0001% Triton | Potency, µM (highest dose often 57.1 µM), without a hit: at the top dose activity change, negative = inhibition, usual class: inhibitors | 0.52% of 330,000 active | AID 485341;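 also: plate controls were no compound for no effect and no enzyme for full effect; nearly all actives have a fitted effect of over 20% in size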
# Target sequence (P00811 whole entry, looked up): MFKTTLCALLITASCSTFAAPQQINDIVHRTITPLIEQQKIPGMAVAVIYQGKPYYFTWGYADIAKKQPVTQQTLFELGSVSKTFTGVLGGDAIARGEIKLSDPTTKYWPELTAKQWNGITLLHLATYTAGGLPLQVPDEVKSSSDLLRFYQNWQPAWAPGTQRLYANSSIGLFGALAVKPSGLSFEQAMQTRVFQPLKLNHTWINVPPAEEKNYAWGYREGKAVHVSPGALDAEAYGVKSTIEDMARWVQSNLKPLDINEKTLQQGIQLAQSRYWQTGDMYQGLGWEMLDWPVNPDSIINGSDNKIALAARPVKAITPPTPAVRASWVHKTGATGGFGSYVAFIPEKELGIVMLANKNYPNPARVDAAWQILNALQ
#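 AmpC (5.3 nM in the dispensed reagent) in 20 mM phosphate pH 7.0 with 0.01% (detergent screen) or 0.0001% Triton X-100 was preincubated with compounds for 15 min at room temperature. Nitrocefin was then added from an 800 uM solution, and hydrolysis was followed at 480 nm.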
# AMA1-RON2 inh = disrupts binding of P. falciparum AMA1 to RON2 | Potency, µM (titrated, usually from 58.2 µM), for inactives: at the top dose activity change, negative = inhibition, most hits filed as inhibitors | AlphaScreen AMA1-biotinylated RON2 peptide binding | AID 720542 | 0.2% of 360,000 active;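 also: 0% = vehicle wells and -100% = peptide control; nearly all actives have a fitted effect of over 45% in size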
#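 AMA1 (3D7) with his tag at 25 nM final met compounds first, then biotinylated RON2 peptide at 25 nM; detection used donor plus acceptor beads, 10 µg/mL apiece, read by AlphaScreen after 30 min at room temperature.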
# FMDV inh = antivirals against foot and mouth disease virus. FMDV antiviral cell-based qHTS. AID 1159524. 1.2% of 410,000 active. Potency, µM (doses to about 57.9 µM), for the others: at the top dose activity change, negative = inhibition, usual class: inhibitors; calls by dose curve; tested in HEK293T cells; also: read-out not given here; nearly all actives have a fitted effect of over 45% in size
# AmpC inh detg = inhibitors of E. coli AmpC beta-lactamase with detergent; AID 485294; Potency, µM (top dose mostly 114 µM), for the others: at the highest dose activity change, negative = inhibition, most hits filed as inhibitors; AmpC hydrolysis of nitrocefin, absorbance 480 nm, 0.01% Triton; 0.041% of 370,000 active; P00811;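 also: 0% = no-compound wells and -100% = no-enzyme wells; nearly all actives have a fitted effect of over 25% in size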
#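 20 mM phosphate pH 7.0 + 0.01% (detergent screen) or 0.0001% Triton X-100; 5.3 nM AmpC reagent; cpd preinc 15 min RT; nitrocefin (800 uM stock) to start; A480 q20 s × 4 min; Activity was normalised to no-enzyme and no-compound control wells.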
# * hit, by the source's call; ? = inconclusive; . = no result given; [ ] = remark or other dose. The list is not random: actives were taken first. Their share in the collection is about 4.1%. Unless noted, calls follow the shape of the dose curve; as a rule, active = well fitted curve in the direction sought with a large enough effect; inconclusive = small, poorly fitted or top-dose-only effect, or another doubt; inactive = no such curve, though single readings can be large; an effect the other way counts as inactive or inconclusive. Unless noted, % is scaled to controls: 0 for no effect and ±100 for the full control effect; potency is read from the fitted curve at half-maximal effect.
SMILES,Sm TGR block,AmpC no deterg,AMA1-RON2 inh,FMDV inh,AmpC inh detg
CCc1ccccc1NC(=O)CN1C(=O)c2cccnc2Sc2ccccc21,-8.7%,.,.,7.5%,-7.5%
CN1CCN(S(=O)(=O)c2cnc(Cl)c(Br)c2)CC1,0.8%,-14.3%,16.9%,-12.3%,-1.5%
O=C(Nc1ncc(S(=O)(=O)c2ccc([N+](=O)[O-])cc2)s1)c1cccnc1,28.2µM*,-20.9%,26.5%,-28.9%,-4.3%
COc1cccc(/C(O)=C/c2nc3ccc(C(=O)NCCc4ccc(Cl)cc4)cc3[nH]c2=O)c1,10.6%,-24.3%,7.3%,?,-1.3%
Cc1ccc2nc(/C(C#N)=C\c3ccc(N4CCOCC4)o3)[nH]c2c1,?,52.8%,51.9%,-0.4%,-4.0%
COc1ccc(N2CCN(C(=O)c3cc(S(=O)(=O)N4CCCCCC4)cn3C)CC2)cc1,0.0%,.,.,-21.0%,23.5%
CCn1c(-c2cc(C3CC3)nc3ccccc23)n[nH]c1=S,44.7µM*,-47.7%,14.3%,-25.8%,-7.6%
C/C(=N/NS(=O)(=O)c1cccc([N+](=O)[O-])c1)c1c[nH]c2ccccc12,44.7µM*,-23.5%,3.7%,6.5%,8.6%
O=C(NCc1ccc2c(c1)OCO2)c1nc(S(=O)(=O)Cc2ccccc2F)ncc1Cl,25.1µM*,-31.2%,-4.7%,22.4µM*,-2.2%
COC(=O)N1C(=O)[C@@](c2ccccc2)(C2CCCC2)N1C(=O)OC,?,43.9%,-14.3%,20µM*,?
COc1cccc2oc(-c3ccco3)cc(=O)c12,7.94µM*,-22.0%,-2.0%,?,?
CC(=O)/C=C/c1ccccc1Oc1c(F)c(F)nc(F)c1F,-0.9%,-15.6%,3.2%,31.6µM*,2.0%
Cc1ccc(C(=O)Nc2cccc(-c3nc(CNC(=O)c4ccc(F)cc4Cl)c(C)o3)c2)s1,.,.,.,26.0%,.
Clc1ccc(OCc2nn3c(-c4ccco4)nnc3s2)cc1,31.6µM*,-7.4%,-3.6%,0.0%,-4.5%
C=CCNc1nc(C2(C)CC3(CC(C)(C)OC3=O)C(=O)O2)cs1 (stereo not given),50.1µM*,-13.0%,-4.6%,-21.3%,?
CC(=O)c1cccc(NC(=O)Nc2nnc(N3CCCC3)s2)c1,-11.6%,.,.,48.2%,-0.4%
CNC(=O)c1sc(N2N=C3/C(=C\c4ccccc4)CCCC3C2c2ccccc2)nc1C (stereo not given),.,.,2.2%,31.6µM*,.
COc1ccc(N=CC2=C(O)c3ccccc3C2=O)c(OC)c1,-2.0%,-1.1%,-13.9%,?,3.9%
CCSc1nnc(C(C)NS(=O)(=O)c2cccc(Cl)c2C)n1C (stereo not given),.,.,.,0.4%,.
COc1ccc(CN2CCCN(CC(=O)Nc3ccc(Br)cc3F)S2(=O)=O)cc1,7.0%,.,.,-17.7%,0.2%
Cc1ccc(C(=O)N/C(=C\c2ccc(Cl)cc2)C(=O)NC2CCCCC2)cc1,0.5%,.,.,3.3%,-5.1%
CCOc1ccc(-c2nc(S(=O)(=O)c3ccccc3)c(N3CCOCC3)o2)cc1,.,-4.4%,-13.9%,16.6%,-3.9%
O=C(CN1CCN(Cc2ccccc2)CC1)N/N=C\C=C/c1ccco1,?,-14.3%,42.7%,-7.7%,-8.0%
Cc1cc(C)n2nc3ccccc3c2n1,1.8%,-16.4%,7.6%,.,-1.3%
Cc1cccc(C(=O)NC(=S)NCc2cccnc2)c1,-30.0%,-45.2%,6.3%,-14.2%,-4.0%
SMILES,Sm TGR block,AmpC no deterg,AMA1-RON2 inh,FMDV inh,AmpC inh detg
Cc1nc2sc3c(c2c(=O)n1NC(=O)CCBr)CCCC3,39.8µM*,-10.2%,103.6%,?,0.9%
COc1ccc(NC(=O)c2c(NCc3cccs3)sc3c2CCCC3)cc1,31.6µM*,.,.,71.4%,6.3%
S=C(NCc1ccc(Cl)cc1)Nc1ccc(Cl)cc1Cl,-15.6%,-33.8%,-1.7%,8.6%,-0.2%
CCn1c(=S)sc2c(=O)n(-c3ccccc3)c(SC)nc21,-28.3%,-9.1%,-2.4%,17.8µM*,-1.1%
COc1cccc(NC(=O)CCC(=O)NCc2ccco2)c1,-11.1%,-9.1%,2.0%,-4.8%,1.4%
CCc1cc2c(cc3c(=O)n(CC(=O)NCCc4ccccc4)ncn32)s1,-6.8%,.,.,4.6%,-0.4%
O=C(O)CCC(=O)CCC(=O)c1ccc(Cl)cc1,28.2µM*,-13.6%,4.6%,.,-3.8%
C#CC(=O)N(c1ccc(OC)c(OC)c1)C(C(=O)NC1CCCC1)c1cccs1 (stereo not given),5.62µM*,?,2.1%,?,0.3%
CCOc1ccc(N2C(=O)CC(Sc3nccc(C)n3)C2=O)cc1 (stereo not given),-30.2%,-5.7%,-8.7%,-5.0%,-0.3%
CCCCCCCN1C(Nc2ccccc2)=NC[C@@H]1Cc1ccccc1,-16.9%,13.3%,6.5%,?,?
C=CCN(c1ccccc1OC)S(=O)(=O)c1cccc(C(=O)OCC(=O)c2c[nH]c3ccccc23)c1,-1.8%,-28.6%,-28.4%,?,-13.7%
COc1cccc(Cn2c(=O)c(-c3cccs3)nc3cnc(N4CCNCC4)nc32)c1,.,.,.,12.6%,.
CCN(CC)c1ccc2cc(-c3nc4sc5c(c4c(=O)[nH]3)CCC(C(C)(C)C)C5)c(=O)oc2c1 (stereo not given),3.0%,.,.,-8.4%,30.8%
O=C(N/N=C/C=C/c1ccco1)c1cccnc1,22.4µM*,-31.1%,-16.0%,.,5.6%
CC(=O)OC1C(O)C2=C3C4(C)C1C(C)(C)C(=O)CC4C3(O)C(OC(C)=O)C1(CC1C)C2=O (stereo not given),.,.,-7.3%,22.4µM*,.
NC(=O)c1ccc(NC(=O)CSc2nc3ccccc3c(=O)n2CCCN2CCOCC2)cc1,-3.2%,-17.2%,0.0%,?,-1.7%
COc1ccc(-c2cc(C(=O)Nc3c(C)n(C)n(-c4ccccc4)c3=O)c3ccccc3n2)cc1,5.1%,148.5%,0.8%,8.5%,8.7%
CC(C)(C)NC(=O)C(c1ccncc1)N(Cc1cccs1)C(=O)Cn1nnc(-c2cccs2)n1 (stereo not given),50.1µM*,64.2%,-3.8%,.,-1.9%
CCOc1cc(C(=O)NC(=S)Nc2ccc(Cl)c(C(=O)O)c2)cc(OCC)c1OCC,31.6µM*,-42.9%,81.1%,-11.2%,8.5%
O=C(c1ccco1)N1CCN(c2nc3ccccc3c(=O)n2-c2ccccc2)CC1,-17.6%,63.6%,-8.4%,7.08µM*,?
